The results in this text go back to PubChem BioAssay AID652283 (National Center for Advancing Translational Sciences (NCATS), 2013).

Where “and” joins values, the source holds several entries; their conditions need not be identical. Equal values may be shown once. Results filed as inconclusive are left out. More than one record can exist for a structure, and the calls need not agree. Calls of active or inactive are those of the source. The call rests on the fitted dose curve; in most records, active means well fitted inhibition curve with a large enough effect; inconclusive means small, poorly fitted or top-dose-only effect; inactive means no such curve, though single readings can be large or run the other way.

A short description of the test: qHTS Assay for Lipid Storage Modulators: COS7 Assay against Probe and Analogs. The note with it: COS7 lipid droplet area, BODIPY imaging, 18 h; cells loaded with 400 µM oleic acid. From the text: Storing lipids as a reservoir for energy or the anabolism of elementary metabolites is a common feature of probably all cells and is conserved from bacteria to humans. The universal cellular lipid storage organelle is the so-called lipid storage droplet (LD). Although ubiquitous, LDs share a simple structure composed of a hydrophobic core that harbors the storage lipids, which is shielded by a droplet-specific phospholipid monolayer to which proteins are attached. The current model of LD biogenesis involves an incorporation of the lipid core into the membrane leaflets of the endoplasmic reticulum (ER) followed by a subsequent budding-like maturation of a LD, which ultimately pinches off. Once released, LD volume can increase by localized lipogenesis or fusion of existing droplets. Storage lipids are re-mobilized enzymatically by lipase activity. Lipase regulation in the adipocyte is heavily studied and involves multiple components including catecholamine signaling, the LD-associated proteins Perilipin and comparative gene identification-58 (CGI-58) and at least two lipases named hormone sensitive lipase (HSL) and adipocyte triglyceride lipase (ATGL). LD regulation outside of the adipocyte is poorly understood and only few components are known. However, there is an urgent need to learn more about ectopic fat depots as mislocalized storage of lipids, for example in the liver or muscle, is an eminent health problem associated with insulin resistance or the metabolic syndrome. We developed a laser-scanning cytometer assay to enable 1,536-well screening and combined the results of the small molecules screen with an RNAi database based on lipid storage. In this assay we tested analogs of the probe against a mammalian cell line (COS7), to see if these small molecules could disrupt lipid storage. NIH Molecular Libraries Probe Production Centers Network [MLPCN] NIH Chemical Genomics Center [NCGC] MLPCN Grant: MH085686 Assay Submitter (PI): Mathias Beller, Max-Planck-Institut fur Biophysikalische Chemie
COS7 cells were obtained from ATCC (CRL-1651), 5500 cells/well were dispensed into Corning 96 well imaging plate (catalog # 3340), and cultured in 100 uL of 1:1 DMEM medium (PAA) contain 10% fetal bovine serum (FBS) for 24 hours at 37 degrees C, 95% humidity, and 5% CO2. The medium was exchanged for compound treatment. Compound treatment occurred in 150 microL serum reduced medium (5% FBS) and 0.2% DMSO in presence of 400 microM oleic acid for 17-18 h. Cells were then fixed (3.7 % formaldehyde in PBS, 5 min), permeabilized (0.1% Triton X100, 5 min) and washed three times with PBS. Lipid droplets (1:2000 BODIPY 493/503) and nuclei (1:1000 Hoechst 33342) were stained for 1h. Imaging was performed in a Zeiss Axiovert automatic microscope. Number of lipid droplet accumulated in […] cells were analyzed using visual examination of the microscopic images and additional quantification by image segmentation using Cell Profiler.
Regarding `O=C(NC1CCCc2c1cnn2-c1ccc(F)cc1F)c1ccccn1` (stereo not given), the Potency is 16.6 µM (active) and 14.8 µM (active); the max response was 16% (inactive).

`CC1=C(C(=O)NC2CCCc3c2cnn3-c2ccc(F)cc2F)OCCO1` (stereo not given): the Potency was 13.2 µM (active).

As to `CCn1c(C(=O)NCCc2ccc(OC)cc2)cc2sccc21`, the max response was 14.9% (inactive).

With `CCOC(=O)C1CCN(C(=O)C(C)(C)NC(=O)Nc2cccc(C(=O)OC)c2)CC1`, the max response is 9.87% (inactive).

As to `CCOc1ccc(CCNC(=O)c2cc3sccc3n2Cc2ccc(Cl)c(F)c2)cc1OCC`, the Potency is 0.296 µM (active).

With `O=C(NC1CCCc2c1cnn2-c1ccc(F)cc1F)c1ccc(C(=O)c2ccccc2)cc1` (stereo not given), the max response is 18.1% (inactive).

For `CCOC(=O)C1CCN(C(=O)CNC(=O)Nc2ccccc2Cl)CC1`, the max response was 11.1% (inactive).

For `Cc1cccc(-c2ccc3ncnc(NCc4cccc(F)c4)c3c2)c1`, the max response is -9.55% (inactive).

Regarding `O=C(Nc1cccc2c1cnn2-c1ccc(F)cc1)c1ccccn1`, the max response was 3.22% (inactive).

Regarding `O=C(NC1CCCc2c1cnn2-c1ccc(F)cc1F)c1cccs1` (stereo not given), the max response was -60.6% (inactive).

Take `CCNC(=O)C1CCN(C(=O)C(C)(C)NC(=O)Nc2ccccc2Cl)CC1`: the max response was -3.83% (inactive).

Consider `CCOc1ccc(CCNC(=O)c2cc3sccc3n2C(C)C)cc1OCC`, for which the Potency is 1.18 µM (active).

With `CCOc1ccc(CCNC(=O)C2COc3ccccc3O2)cc1OCC` (stereo not given), the Potency was 18.7 µM (active).

Take `O=C(Nc1cccc2nn(-c3ccc(F)cc3)cc12)c1ccccn1`: the max response is 9.12% (inactive).

On to `CCOC(=O)C1CCN(C(=O)C2(NC(=O)Nc3ccc(F)cc3F)CCCCC2)CC1`, for which the Potency was 16.6 µM (active).

Turning to `O=C(NC1CCCc2c1cnn2-c1ccc(O)cc1)c1ccccn1` (stereo not given), the Potency was 10.5 µM (active).

Regarding `O=C(NC1CCCc2c1cnn2-c1cccc(O)c1)c1ccccn1` (stereo not given), the Potency is 4.18 µM (active).

Turning to `O=C(NCCc1ccc2c(c1)OCO2)c1cc2sccc2[nH]1`, the max response is 5.04% (inactive).

As for `CCOc1ccc(CCNC(=O)c2cc3ccccc3n2Cc2cc(C)cc(C)n2)cc1OCC`, the Potency was 1.48 µM (active).

With `CCOc1ccc(CCNC(=O)c2cc3sccc3n2CC=C(C)C)cc1OCC`, the Potency was 2.35 µM (active).

`CCOc1ccc(CCNC(=O)c2ccc3[nH]ccc3c2)cc1OCC`: the max response is 20.9% (inactive).

For `O=C(CCCCCCC(=O)Nc1ccccc1)NO`, the max response was -18.2% (inactive).

For the compound `CCOc1ccc(CCNC(=O)c2csc(Br)n2)cc1OCC`, the max response was -17.2% (inactive).

Turning to `CCOc1ccc(CCNC(=O)c2cc3sccc3[nH]2)cc1OCC`, the max response is -4.32% (inactive).

As to `O=C(NC1CCCc2c1cnn2CCO)c1ccccn1` (stereo not given), the max response was 14.9% (inactive).

Take `CCOc1cc(CCNC(=O)c2cc3sccc3n2Cc2ccccc2)cc(F)c1OCC`: the Potency was 2.35 µM (active).

With `CC(C)(C)OC(=O)NCCOCCOCCOCCn1ncc2c1CCCC2NC(=O)c1ccccn1` (stereo not given), the max response was 0.489% (inactive).

Consider `CCOc1ccc(CCNC(=O)c2cc3sccc3n2C)cc1OCC`, for which the Potency is 8.33 µM (active).

In the case of `CCOc1ccc(CCNC(C)=O)cc1OCC`, the max response was -6.62% (inactive).

As to `CCOc1ccc(CCNC(=O)C2=C(C)OCCO2)cc1OCC`, the max response is 10.4% (inactive).

For `COc1cc(Nc2ncc(F)c(Nc3ccc4c(n3)NC(=O)C(C)(C)O4)n2)cc(OC)c1OC`, the max response is -7.73% (inactive).

With `O=C(Cc1ccccc1)NC1CCCc2c1cnn2-c1ccc(F)cc1F` (stereo not given), the max response is 1.55% (inactive).

Turning to `CCOc1ccc(CCNC(=O)c2ccccn2)cc1OCC`, the max response is 1.41% (inactive).

Turning to `O=C(NC1CCCc2c1cnn2-c1ccc(F)cc1F)c1ccccc1` (stereo not given), the Potency was 14.8 µM (active).

For `O=C(O)CCc1ccc(NCc2cccc(Oc3ccccc3)c2)cc1`, the max response is -0.35% (inactive).

Take `CCOc1ccc(CCNC(=O)C2CCCCC2)cc1OCC`: the max response was -8.52% (inactive).

Turning to `CCOc1ccc(CCNC(=O)c2ccc(N3N=C(C)CC3=O)cc2)cc1OCC`, the max response is 0.211% (inactive).

As for `CCOC(=O)C1CCN(C(=O)C(C)(C)NC(=O)Nc2ccc(C#N)cc2)CC1`, the max response was -15.2% (inactive).

Consider `CCn1c(C(=O)NCc2ccc(OC)c(OC)c2)cc2sccc21`, for which the max response was 0.0567% (inactive).
